Compound activity (PubChem BioAssay)
NR2F2 inh: NR2F2 transcriptional activity inhibitors, primary screen, cell-based, luciferase reporter, HEK293T, luminescence; COUP transcription factor 2 (Homo sapiens), P24468; HEK293T NGFI-A luciferase reporter; inhibition, % at 8.6 µM; hit rate 0.7% among 370,000; AID 686940, 2013;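 active means inhibition above a per-plate cutoff, mean inhibition of test wells between control levels plus 3 SD, cut at about 38% in these data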;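 further: cells cotransfected with COUP-TFII expression vector driving the NGFI-A reporter; 0% = median of COUP-TF2 test wells and 100% = reporter-only cells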
Target sequence (P24468 whole entry, looked up): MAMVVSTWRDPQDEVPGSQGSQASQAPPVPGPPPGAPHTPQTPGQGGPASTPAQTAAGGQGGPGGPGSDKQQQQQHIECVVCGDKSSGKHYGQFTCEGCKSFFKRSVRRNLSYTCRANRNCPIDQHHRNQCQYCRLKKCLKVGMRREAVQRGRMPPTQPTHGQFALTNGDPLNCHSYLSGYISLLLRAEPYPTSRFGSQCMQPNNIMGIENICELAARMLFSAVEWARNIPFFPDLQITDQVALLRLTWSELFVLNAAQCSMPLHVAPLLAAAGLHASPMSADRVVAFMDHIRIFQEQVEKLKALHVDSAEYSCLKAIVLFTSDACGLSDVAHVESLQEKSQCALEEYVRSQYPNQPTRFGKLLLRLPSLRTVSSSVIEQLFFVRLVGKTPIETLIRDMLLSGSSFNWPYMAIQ
aDG glyco act: activators of alpha-DG glycosylation, primary screen, uHTS, Pro5-aDG cells, AlphaScreen. alpha-DG glycosylation AlphaScreen (IIH6); 0% Pro5, 100% B10-LARGE cell signal. activation, % at 10 µM. hit rate 0.22% among 360,000;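 active means activation of at least 8% versus controls, or a plate z-score of at least 8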;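 further: Pro5 are CHO cells carrying HIG-tagged alpha-DG that lacks glycosylation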
GalR3 antag: GalR3 antagonists in HEK293 cells, primary screen, cell-based, fluorescence readout; hit rate 0.44% among 360,000; AID 651719, 2012; HEK293 GalR3-CNG cAMP membrane potential fluorescence; galR3 body fused to GalR1 C-terminus; Galanin receptor type 3 (Homo sapiens), O60755; inhibition, % at 3 µM;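 active means inhibition above the screen-wide average plus 3 SD, cut at about 13% in these data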;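 further: forskolin and galanin both at EC90 stimulate the cells; cAMP rise reported by CNG channel membrane potential dye signal; 0% = forskolin plus galanin with DMSO and 100% = forskolin alone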
Env fusion inh: inhibitors of HIV-1 Env-driven cell-cell fusion, primary screen, HeLa-JRFL effector, CEM21 target cells, luciferase; hit rate 1.1% among 360,000; inhibition, % at 12.3 µM;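 active means mean replicate inhibition score of at least 50 and every replicate individually at or above 50; inconclusive means only one of the two criteria met; inactive means mean below 50 and not all replicates reaching 50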;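 further: 0% = plate neutral controls and 100% = maraviroc near 300 nM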
Gli-Sufu block: Gli-Sufu pathway antagonists, primary screen, luciferase luminescence, Sufu-KO-LIGHT cells, uHTS. Sufu-KO-LIGHT fibroblasts, Gli luciferase reporter luminescence. inhibition, % at 5 µM. hit rate 0.74% among 340,000;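 active means inhibition above about 55%, limit read from the data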;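 further: 0% = DMSO-treated cells and 100% = wells with medium but no cells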
Gli antag conf: Gli-SUFU pathway antagonists, confirmation, single concentration, luciferase luminescence, Sufu-KO-LIGHT cells; shares compounds with Gli-Sufu block; Gli luciferase reporter; inhibition, % at 5 µM; hit rate 40% among 2,500; AID 602428, 2012;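 active means mean inhibition at 5 µM reaching about 45%, limit read from the data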;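 further: plate controls were DMSO-treated cells for no effect and wells lacking cells for full effect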
Gli cytotox: cytotoxicity in Sufu-KO-LIGHT cells, confirmation, cytotoxicity control for Gli-SUFU antagonist project, cell-based, ATP luminescence, single concentration; cytotoxicity, % at 5 µM; AID 651994, 2013; shares compounds with Gli-Sufu block; hit rate 32% among 2,500;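 active means mean cytotoxicity at 5 µM above about 25%, limit read from the data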;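 further: cells exposed to compound overnight for roughly 16 to 18 hours; plate controls were DMSO wells with cells for no effect and medium without cells for full effect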
Wnt3a cs: Wnt3a reporter signal inhibition, confirmation, counter-screen for Gli-SUFU antagonist project, Wnt-LIGHT cells, luminescence, single concentration; shares compounds with Gli-Sufu block; Wnt3a-driven luciferase reporter; inhibition, % at 6.25 µM; hit rate 20% among 2,500; AID 651995, 2013;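 active means mean inhibition above about 25%, limit read from the data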
aDG glyco conf: alpha-DG glycosylation enhancers, retest, confirmation, single concentration, Pro5-aDG cells; shares compounds with aDG glyco act; IIH6 AlphaLISA; scaled to LARGE-overexpressing B10 cells as 100%; activation, % at 10 µM (by protocol); hit rate 17% among 600; AID 651671, 2012;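 active means activation of at least 7% in one or more replicates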;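 further: cells exposed to compound for two days before detection; 0% = DMSO-treated Pro5 cells and 100% = DMSO-treated B10-LARGE cells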
GalR3 antag conf: GalR3 antagonist hit confirmation, cell-based, fluorescence, triplicate; AID 652245, 2013; hit rate 59% among 1,600; shares compounds with GalR3 antag; HEK293 GalR3 CNG cAMP biosensor, membrane potential fluorescence; galR3 fused to GalR1 carboxy tail; challenged with forskolin and galanin at EC90; inhibition, % at 3 µM;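 active means inhibition above the primary screen's cutoff, the mean inhibition of all screened compounds plus 3 SD, cut at about 13% in these data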;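 further: 0% = forskolin plus galanin and 100% = forskolin alone with DMSO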
CNG parental: nonspecific cAMP agonists in parental HEK-CNG cells, counter-screen for GalR3 antagonist project, cell-based, fluorescence, high throughput. shares compounds with GalR3 antag. HEK293-CNG parental cells, cAMP membrane potential fluorescence; normalised: DMSO wells 0%, forskolin wells 100%. activation, % at 3 µM. hit rate 10% among 1,600. AID 652268, 2013; in the data active means activation above about 1.3%
Gal4-VP16 ctr: Gal4-VP16 luciferase reporter inhibitors, counter-screen for COUP-TFII antagonist project, cell-based, luminescence, HEK293 | inhibition, % at 8.5 µM | AID 687007, 2013 | shares compounds with NR2F2 inh | hit rate 25% among 2,500; in the data active means inhibition above about 13%
NR2F2 inh conf: NR2F2 transcriptional activity inhibitors, confirmation, cell-based, luciferase reporter, HEK293, triplicate. hit rate 45% among 2,500. HEK293 NGFI-A luciferase reporter, luminescence. inhibition, % at 8.5 µM. shares compounds with NR2F2 inh;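 active means mean inhibition over three repeats above a set limit taken from the earlier primary screen, cut at about 38% in these data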;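 further: 100% = cells given the luciferase reporter alone without the COUP-TF2 vector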
An asterisk follows results filed as active; u = inconclusive; x = not tested or not shown; [ ] = remark or other dose. The list is not random: actives were taken first. Their share in the collection is about 2.1%.

SMILES | NR2F2 inh | aDG glyco act | GalR3 antag | Env fusion inh | Gli-Sufu block | Gli antag conf | Gli cytotox | Wnt3a cs | Gal4-VP16 ctr | NR2F2 inh conf | others
Cc1sc2ncnc(NCC(O)c3ccc([N+](=O)[O-])cc3)c2c1C (configuration not stated) | 63* | 1 | -5 | 11 | 68* | 71* | 30* | 7 | 6 | 50*
Cc1noc(C)c1NC(=O)Nc1cccc2c1O[C@H](CN(C)Cc1ccc3c(c1)OCO3)[C@@H](C)CN([C@@H](C)CO)C2=O | x | x | x | 12[16.7 µM] | x | x | x | x | x | x
CN1CCN(C2=Cc3ccccc3Sc3cc(F)c(Cl)cc32)CC1 | -12 | 2 | -12 | -12 | 54 | 23 | 0 | -34 | x | x
COc1ccc(NC(=O)Nc2ccc3c(c2)C(=O)N([C@@H](C)CO)C[C@H](C)[C@@H](CN(C)C(=O)CCC(F)(F)F)OCCCC[C@H](C)O3)cc1 | x | x | x | 23[16.7 µM] | x | x | x | x | x | x
CO[C@H]1CN(C)C(=O)c2cc(NS(=O)(=O)c3ccc(Oc4ccccc4)cc3)ccc2OC[C@H](C)NC[C@H]1C | x | x | x | -31[16.7 µM] | x | x | x | x | x | x
C[C@@H](NC(=O)C[C@H]1CC[C@H](NC(=O)c2cccnc2)[C@H](CO)O1)c1ccccc1 | x | x | x | -5[16.7 µM] | x | x | x | x | x | x
Cc1ccc(NC(=O)CSc2ncnc3ccccc23)cc1S(=O)(=O)N1CCOCC1 | 25 | 0 | -6 | 8 | 9 | x | x | x | x | x
CN1/C(=C\P(=O)(N(C)C)N(C)C)C(C)(C)c2ccccc21 | 46* | 0 | -5 | x | 76* | 70* | 30* | 29* | -6 | 0
Cc1c(CCOC(=O)c2cc([N+](=O)[O-])cc([N+](=O)[O-])c2)sc[n+]1CC(=O)c1ccccc1 | -27 | 0 | -8 | 5 | -6 | x | x | x | x | x
C/C(CCC12CC3CC(CC(C3)C1)C2)=N\NC(N)=S | 14 | 1 | -5 | x | 40 | x | x | x | x | x
CC(=O)c1cccc(NS(=O)(=O)c2ccc(-c3cnc(C4CC4)o3)cc2)c1 | 44* | 1 | 4 | 17 | 55 | 49* | 17 | -8 | 3 | 47*
NC(=O)c1c(-c2ccc(Cl)cc2Cl)csc1NC(=O)Cc1ccccc1 | 73* | 6 | 95* | 46 | 56* | 62* | 21 | 6 | -23 | 54* | GalR3 antag conf=113*;CNG parental=-1
